{"source": "PubChem BioAssay (NCATS)", "note": "Results filed as inconclusive are left out. Active and inactive are the calls of the source. The call rests on the fitted dose curve; in most records, active means well fitted cell-killing curve with a large enough effect; inconclusive means small, poorly fitted or top-dose-only effect; inactive means flat fitted curve, though single readings scatter."}
{"test": "Cell Viability - LYMP2-019 (AID 973); further: nearly all actives have a fitted effect of over 55% in size", "details": "LYMP2-019 lymphoblastoid cell line viability; series mostly up to 92.2 µM", "excerpt": "NIH Chemical Genomics Center [NCGC]\nNIH Molecular Libraries Screening Centers Network [MLSCN]\nNational Institutes of Environmental Health Sciences [NIEHS]\nNational Toxicology Program [NTP]\nWe have developed a 1536-well cell-based assay for quantitative high throughput screening (qHTS) against a number of cell lines to determine in vitro cytotoxicity of small molecules. This particular assay uses a human lymphoblastoid cell line (LYMP2-019) purchased from Coriell Institute for Medical Research.\nNCGC Assay Protocol Summary:\nThe CellTiter-Glo luminescent cell viability assay (Promega) is a homogeneous method to measure the number of viable cells in culture. The end point readout of this assay is based on quantitation of intracellular ATP, an indicator of metabolic activity, using the luciferase reaction. Luciferase catalyzes the oxidation of beetle Luciferin to oxyluciferin and light in the presence of ATP. The luminescent signal is proportional to amount of ATP present.\nUsing the CellTiter-Glo luminescent cell viability assay, the amount of cellular ATP was measured in the lymphoblastoid cell line with complete culture medium following compound treatment for 24 hours. The assay was performed in opaque white Kalypsys 1536-well plates. In the screen, tetraoctylammonium bromide was used as positive control. Library compounds were measured for their ability to cause acute toxicity in the cell line, as reflected by a decrease in intracellular ATP levels, in a concentration-dependent manner. […] AC50 values were determined from concentration-response data modeled with the standard Hill equation.\nqHTS protocol for CellTiter Glo lymphoblastoid cellular assay\n[Step] [Parameter] [Value] [Description]\n1. Reagent; 5 uL; 2500 lymphoblastoid cells/well\n2. Time; 5 hr; 37 C incubation\n4. Controls; 23 nL; Tetraoctylammonium bromide 6.4pM to 92 uM\n5. Time; 24 hr; 37 C incubation\n6. Reagent; 5 uL; CellTiter Glo reagent\n7. Time; 30 min; Room Temperature\n8. Detection; Luminescence; Viewlux plate reader\nKeywords: cell viability, cytotoxicity, lymphoblastoid cell line, luminescence, NTPHTS, NTPHTS_NCGC, NIEHS, DSSTox, MLSMR, MLSCN, NIH Roadmap, qHTS, NCGC"}
{"smiles": "N[C@@H](Cc1c[nH]c2ccc(O)cc12)C(=O)O", "outcome": "inactive"}
{"smiles": "Nc1c2c(nc3ccccc13)CCCC2", "outcome": "inactive"}
{"smiles": "NS(=O)(=O)c1cc2c(cc1Cl)NCNS2(=O)=O", "outcome": "inactive"}
{"smiles": "CC(C)NCC(O)c1ccc(O)c(O)c1", "note": "(configuration not stated)", "outcome": "inactive"}
{"smiles": "O=c1c(-c2ccc(O)cc2)coc2cc(O)cc(O)c12", "outcome": "inactive"}
{"smiles": "Nc1ccn([C@H]2CC[C@@H](CO)O2)c(=O)n1", "outcome": "inactive"}
{"smiles": "Cn1c(=O)c2c(ncn2C)n(C)c1=O", "outcome": "inactive"}
{"smiles": "Clc1ccc(C(c2ccccc2Cl)C(Cl)Cl)cc1", "note": "(configuration not stated)", "outcome": "inactive"}
{"smiles": "CCC1(c2ccccc2)C(=O)NCNC1=O", "outcome": "inactive"}
{"smiles": "Cn1c(=O)c2[nH]cnc2n(C)c1=O", "outcome": "inactive"}
{"smiles": "COc1ccc2c(c1)c(CC(=O)O)c(C)n2C(=O)c1ccc(Cl)cc1", "outcome": "inactive"}
{"smiles": "Cc1cn([C@H]2C=C[C@@H](CO)O2)c(=O)[nH]c1=O", "outcome": "inactive"}
{"smiles": "O=c1[nH]cc(F)c(=O)[nH]1", "outcome": "inactive"}
{"smiles": "COc1ccc2[nH]cc(CCNC(C)=O)c2c1", "outcome": "inactive"}
{"smiles": "NCCS(=O)(=O)O", "outcome": "inactive"}
{"smiles": "Cc1cn([C@H]2C[C@H](N=[N+]=[N-])[C@@H](CO)O2)c(=O)[nH]c1=O", "outcome": "inactive"}
{"smiles": "Cc1ccc(-c2cc(C(F)(F)F)nn2-c2ccc(S(N)(=O)=O)cc2)cc1", "outcome": "inactive"}
